Assay [1] in a line: AP1 Signaling Pathway (AID 357).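 Further: ME-180 reporter cells stimulated with EGF at its EC50 level; on the % scale 0 is the no-effect control and ±100 the full control effect.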 The method in brief:
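A ratiometric CCF4 readout (405 nm excitation; 460 and 530 nm emission) quantified AP-1-driven beta-lactamase in ME-180 cells after 5 h with compound and EC50 EGF; AC50 values were derived for activators and inhibitors.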

Assay [2] can be described thus: NFAT Signaling Pathway (AID 444).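 Further: carbachol stimulus at about its EC50 of 1 µM final; on the % scale 0 is the no-effect control and ±100 the full control effect.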 The settings on record: Jurkat NFAT-bla M1, carbachol, beta-lactamase ratio, 5 h; at 17.2 µM (top of the series) unless noted. The method in brief: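 Read-out: CCF4 FRET ratio (460 nm/530 nm) after 1 h RT dye loading, used for %activity and AC50 from titration series. Cells: Jurkat NFAT-β-lactamase/M1 line, treated with compound plus 1 uM carbachol for 5 h, 37 °C.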

Assay [3] in a line: Stat Signaling Pathway (AID 446).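 Further: ME-180 cervical cancer cells given 40 pM IL-6 alongside compound; SIE-controlled beta-lactamase reporter measured as 460/530 nm FRET emission ratio; on the % scale 0 is the no-effect control and ±100 the full control effect.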 The method in brief:
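ME-180 SIE-bla cells; overnight plating; cpd + IL-6 40 pM, 5 h, 37 C; LiveBLAzer 2.5 h RT; 460/530 nm emission ratio. Normalized to 300 pM IL-6 and 125 nM JAK inhibitor controls.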

Assay [4] addresses Glucocorticoid receptor (Homo sapiens) (UniProt P04150). Put plainly: GR-GFP Redistribution (AID 450;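 active means compounds whose dose series gives a full or clear partial fitted curve of increased nuclear translocation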; further: potency means the concentration at half of the fitted maximal effect). The settings on record: U2OS GR-GFP nuclear translocation, laser cytometry, 2 h.
Assay [5] concerns the target Mitogen-activated protein kinase 10 (Mus musculus) (UniProt Q61831). Put plainly: JNK3 AlphaScreen Assay (AID 530).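 Further: kinase came from lysate of stimulated human HepG2 cells.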 Further: potency means the concentration at half of the fitted maximal effect. The method in brief: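 Room-temperature AlphaScreen kinase assay; pre-activated HepG2 lysate as JNK3 source, biotin-GST-cJun(1-79) substrate, 10 uM ATP, compound 15 min preincubation.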
In general terms: In Alpha technology, singlet oxygen from a donor bead excites a nearby acceptor bead.

Assay [6] is described as follows: qHTS Assay for Lipid Storage Modulators (AID 1519; calls by dose curve). The settings on record: Drosophila S3 cells, BODIPY lipid droplet/cell ratio, laser cytometry, cells loaded with oleic acid; for activity change, negative = inhibition: at 25.7 µM (top of the series). The method in brief: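 Cells seeded at 5,000 per well were treated with compounds over a concentration series and loaded with oleic acid (400 uM, as added). Lipid droplet fluorescence (488 nm excitation, 500-530 nm channel) was read by laser-scanning cytometry and normalized to 20 uM Triacsin C.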
(In qHTS, concentration-response curves come from the screen itself.)

The target of assay [7] is ATP-dependent 6-phosphofructokinase (Trypanosoma brucei brucei) (UniProt O15648). Put plainly: qHTS Assay to Find Inhibitors of T. brucei phosphofructokinase: hit validation (AID 492961; active means well fitted curve in the direction sought with a large enough effect; an effect the other way counts as inactive or inconclusive;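 further: luminescence reports ADP formed as PFK phosphorylates fructose-6-phosphate with ATP; on the % scale 0 is the no-effect control and ±100 the full control effect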). The method in brief: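 Measures ADP output of PFK (1.25 nM) at 0.1 mM ATP, 0.5 mM F6P, pH 8.0 TEA buffer with 5 mM MgCl2. No-enzyme wells define full inhibition; uninhibited enzyme wells define zero.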
Sequence of ATP-dependent 6-phosphofructokinase (Trypanosoma brucei brucei) (O15648 whole entry, looked up): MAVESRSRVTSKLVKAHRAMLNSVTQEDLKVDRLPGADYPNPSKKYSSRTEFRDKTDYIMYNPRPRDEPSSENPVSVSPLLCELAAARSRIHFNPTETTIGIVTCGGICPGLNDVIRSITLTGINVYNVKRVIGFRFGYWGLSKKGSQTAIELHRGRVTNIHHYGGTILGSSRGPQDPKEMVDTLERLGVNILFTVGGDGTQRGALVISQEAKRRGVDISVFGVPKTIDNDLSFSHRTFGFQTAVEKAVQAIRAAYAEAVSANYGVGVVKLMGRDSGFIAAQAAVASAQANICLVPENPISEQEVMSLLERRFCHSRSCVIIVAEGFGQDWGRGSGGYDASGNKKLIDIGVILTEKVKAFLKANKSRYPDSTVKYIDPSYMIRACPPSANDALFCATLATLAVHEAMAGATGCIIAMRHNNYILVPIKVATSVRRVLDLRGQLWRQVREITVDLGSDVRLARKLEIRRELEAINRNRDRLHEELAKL

In assay [8] the target is Ubiquitin carboxyl-terminal hydrolase 1 (Homo sapiens) (UniProt O94782). Put plainly: Inhibitors of USP1/UAF1: Pilot qHTS (AID 504865; active means well fitted curve in the direction sought with a large enough effect; an effect the other way counts as inactive or inconclusive;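 further: rhodamine fluorescence freed from ubiquitin-rhodamine substrate followed over time; top concentration of the series differs between compounds; on the % scale 0 is the no-effect control and ±100 the full control effect; nearly all actives have a fitted effect of over 35% in size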). The method in brief:
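Deubiquitinase activity followed as kinetic rhodamine fluorescence release from 150 nM Ub-Rho. 1 nM USP1/UAF1 with compound, after 15 min room-temperature preincubation, in HEPES pH 7.8 buffer containing TCEP, EDTA, BSA and Tween-20.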

In assay [9] the target is Luciferin 4-monooxygenase (Photinus pyralis) (UniProt P08659). Kind of assay: Biochemical firefly luciferase enzyme assay for NPC (AID 624030; active means well fitted curve in the direction sought with a large enough effect; an effect the other way counts as inactive or inconclusive;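 further: purified P. pyralis luciferase at 10 nM with luciferin and ATP substrate; 0% = DMSO and -100% = full luciferase inhibition by PTC124 control; nearly all actives have a fitted effect of over 70% in size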). The method in brief: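 Direct inhibition of firefly luciferase enzyme (10 nM final, 50 mM Tris Acetate) assessed by luminescence within 5 minutes. Percent activity scaled between DMSO and PTC124 positive control, with concentration-effect curves classified by fit quality and response.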
Sequence of Luciferin 4-monooxygenase (Photinus pyralis) (P08659 whole entry, looked up): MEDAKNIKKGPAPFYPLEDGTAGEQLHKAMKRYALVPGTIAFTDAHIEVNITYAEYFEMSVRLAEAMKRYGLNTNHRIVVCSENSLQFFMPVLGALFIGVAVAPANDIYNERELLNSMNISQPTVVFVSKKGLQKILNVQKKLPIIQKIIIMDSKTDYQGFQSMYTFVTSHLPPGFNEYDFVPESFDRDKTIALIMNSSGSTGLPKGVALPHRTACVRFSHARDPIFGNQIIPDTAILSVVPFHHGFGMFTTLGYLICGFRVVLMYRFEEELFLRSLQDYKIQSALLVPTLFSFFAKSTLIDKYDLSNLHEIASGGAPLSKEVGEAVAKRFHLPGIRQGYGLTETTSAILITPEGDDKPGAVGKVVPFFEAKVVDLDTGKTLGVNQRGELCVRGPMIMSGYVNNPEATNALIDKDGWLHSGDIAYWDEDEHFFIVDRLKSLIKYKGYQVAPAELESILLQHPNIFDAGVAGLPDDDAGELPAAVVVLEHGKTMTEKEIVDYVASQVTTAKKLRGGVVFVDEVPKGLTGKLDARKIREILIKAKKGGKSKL

The nature of assay [10]: qHTS profiling for inhibitors of Plasmodium falciparum proliferation (AID 504749; active means well fitted curve in the direction sought with a large enough effect; an effect the other way counts as inactive or inconclusive; further: potency means the concentration at half of the fitted maximal effect; nearly all actives have a fitted effect of over 60% in size). The settings on record: P. falciparum in erythrocytes, SYBR Green DNA, 72 h; parasite line B. The method in brief:
(§1)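 Three-day growth assay of blood-stage parasites in erythrocytes (0.3% parasitemia, 2.5% hematocrit) at 37 C, 5% CO2, quantified by SYBR Green DNA staining after overnight detergent lysis.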

For a further assay, the system named is CP238. Described as above. The settings on record: P. falciparum in erythrocytes, SYBR Green DNA, 72 h; series mostly up to 12.8 µM. The method in brief: as §1
For another assay, the system named is CP256. The assay is described as above. The settings on record: P. falciparum in erythrocytes, SYBR Green DNA, 72 h; series mostly up to 12.8 µM. The method in brief: as §1
The subject of another assay is JCK. Described as above. The settings on record: P. falciparum in erythrocytes, SYBR Green DNA, 72 h; series mostly up to 12.8 µM. The method in brief: as §1
For a further assay, the system named is SC27B. The assay is described as above. The following applies: P. falciparum in erythrocytes, SYBR Green DNA, 72 h; series mostly up to 12.8 µM. The method in brief:
as §1

The target of assay [11] is Glucocorticoid receptor (Homo sapiens) (UniProt P04150). Put plainly: GR-EFC Redistribution (AID 451; calls by dose curve; further: potency means the concentration at half of the fitted maximal effect). The following applies: CHO-K1 GR-EFC translocation, beta-gal luminescence, 2 h. The method in brief:
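Translocation of GR-ED fusion to nuclear EA restores b-gal, read by luminescence after 1 h room-temperature detection. Engineered CHO-K1 biosensor cells, 1,000/well, exposed 2 h at 37 C to titrations up to 46 uM final.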

Assay [12] addresses 3',5'-cyclic-AMP phosphodiesterase 4B (Homo sapiens) (UniProt Q07343). Kind of assay: qHTS Assay for Inhibitors of PDE-IV (AID 607; active means well fitted activation curve with a large enough effect in the main read-out, with a control signal flat, not every such curve was filed as active; further: % of control where 0% means no effect). The method in brief: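 ACTOne HEK293 cells carry a modified cAMP-gated CNG channel and express endogenous PDE4; plated 1000 cells/well, compounds up to 22.9 uM final. Membrane-potential dye fluorescence (ex 535/em 590) was read; parental cells received 10 uM forskolin + 100 uM RO 20-1724.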

The mark [13] stands for this setting: measured here: cell count channel max response.
[14] abbreviates: measured here: lipid channel max response.

Records with an inconclusive call do not appear. The source made the active and inactive calls. Unless noted, the call rests on the fitted dose curve; in most records, active means well fitted curve in either direction with a large enough effect (not every such curve was filed as active); inconclusive means small, poorly fitted or top-dose-only effect, or another doubt; inactive means flat fitted curve, though single readings scatter.

Sequence of Glucocorticoid receptor (Homo sapiens) (P04150 whole entry, looked up, the tested form may be a part): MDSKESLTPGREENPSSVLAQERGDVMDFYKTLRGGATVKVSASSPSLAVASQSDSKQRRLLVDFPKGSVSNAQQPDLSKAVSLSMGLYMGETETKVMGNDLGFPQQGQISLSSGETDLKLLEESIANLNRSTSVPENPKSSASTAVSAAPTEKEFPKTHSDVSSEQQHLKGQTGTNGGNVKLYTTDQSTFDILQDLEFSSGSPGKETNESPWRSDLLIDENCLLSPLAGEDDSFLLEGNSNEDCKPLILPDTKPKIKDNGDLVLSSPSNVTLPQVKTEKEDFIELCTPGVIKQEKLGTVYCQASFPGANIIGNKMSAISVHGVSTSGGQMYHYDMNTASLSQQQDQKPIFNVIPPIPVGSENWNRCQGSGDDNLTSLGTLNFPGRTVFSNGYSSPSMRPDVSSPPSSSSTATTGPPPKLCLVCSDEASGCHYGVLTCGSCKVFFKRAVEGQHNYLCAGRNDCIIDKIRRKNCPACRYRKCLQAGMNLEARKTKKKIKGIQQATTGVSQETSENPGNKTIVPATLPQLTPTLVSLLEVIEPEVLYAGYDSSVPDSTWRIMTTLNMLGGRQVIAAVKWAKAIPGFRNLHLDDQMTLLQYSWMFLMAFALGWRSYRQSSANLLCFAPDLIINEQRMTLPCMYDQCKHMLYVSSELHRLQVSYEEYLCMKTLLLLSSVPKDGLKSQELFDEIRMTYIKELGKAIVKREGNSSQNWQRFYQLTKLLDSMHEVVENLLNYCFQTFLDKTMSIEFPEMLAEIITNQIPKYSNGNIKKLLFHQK
Sequence of Ubiquitin carboxyl-terminal hydrolase 1 (Homo sapiens) (O94782 whole entry, looked up): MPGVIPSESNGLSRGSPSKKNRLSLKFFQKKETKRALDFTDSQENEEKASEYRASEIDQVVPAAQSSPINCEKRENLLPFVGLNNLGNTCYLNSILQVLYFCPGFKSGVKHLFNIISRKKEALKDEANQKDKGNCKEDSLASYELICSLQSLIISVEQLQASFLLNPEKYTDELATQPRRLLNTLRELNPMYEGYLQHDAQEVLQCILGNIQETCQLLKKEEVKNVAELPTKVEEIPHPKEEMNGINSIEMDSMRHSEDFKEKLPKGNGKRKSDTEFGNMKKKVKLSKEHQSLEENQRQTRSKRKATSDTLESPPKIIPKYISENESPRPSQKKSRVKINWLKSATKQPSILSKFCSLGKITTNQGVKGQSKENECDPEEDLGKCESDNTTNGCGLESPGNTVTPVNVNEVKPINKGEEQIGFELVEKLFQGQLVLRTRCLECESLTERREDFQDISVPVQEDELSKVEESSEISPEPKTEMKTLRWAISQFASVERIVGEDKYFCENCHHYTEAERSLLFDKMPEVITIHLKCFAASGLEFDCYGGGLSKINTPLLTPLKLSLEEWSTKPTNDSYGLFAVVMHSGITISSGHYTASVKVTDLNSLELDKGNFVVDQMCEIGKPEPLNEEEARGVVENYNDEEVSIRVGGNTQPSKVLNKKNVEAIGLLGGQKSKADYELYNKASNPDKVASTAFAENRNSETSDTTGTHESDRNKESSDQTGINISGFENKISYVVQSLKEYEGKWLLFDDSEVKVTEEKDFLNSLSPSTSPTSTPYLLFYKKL
Sequence of 3',5'-cyclic-AMP phosphodiesterase 4B (Homo sapiens) (Q07343 whole entry, looked up): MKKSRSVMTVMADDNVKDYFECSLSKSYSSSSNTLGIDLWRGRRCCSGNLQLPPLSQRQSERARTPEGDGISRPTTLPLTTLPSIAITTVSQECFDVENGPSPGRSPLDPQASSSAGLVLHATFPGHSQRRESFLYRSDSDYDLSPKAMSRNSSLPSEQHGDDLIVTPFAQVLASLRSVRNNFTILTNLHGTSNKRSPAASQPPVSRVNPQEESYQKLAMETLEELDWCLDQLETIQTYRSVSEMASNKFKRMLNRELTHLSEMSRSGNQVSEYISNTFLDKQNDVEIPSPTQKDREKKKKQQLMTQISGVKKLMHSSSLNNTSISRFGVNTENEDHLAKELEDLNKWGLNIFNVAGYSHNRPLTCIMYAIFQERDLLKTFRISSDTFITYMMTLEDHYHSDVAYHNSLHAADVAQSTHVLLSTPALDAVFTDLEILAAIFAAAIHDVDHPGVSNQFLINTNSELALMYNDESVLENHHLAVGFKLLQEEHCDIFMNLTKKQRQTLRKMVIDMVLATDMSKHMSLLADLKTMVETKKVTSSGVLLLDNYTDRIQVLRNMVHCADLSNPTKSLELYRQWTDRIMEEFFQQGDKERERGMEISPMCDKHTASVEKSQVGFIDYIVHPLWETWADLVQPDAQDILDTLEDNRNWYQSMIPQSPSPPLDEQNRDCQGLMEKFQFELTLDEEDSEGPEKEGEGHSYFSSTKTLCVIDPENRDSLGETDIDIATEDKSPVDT

As to `CC(C)(C)NC[C@@H](O)COc1ccccc1C1CCCC1`, the molecule was called inactive in [1], in assay [3] and in assay [7]. Besides, the activity change, negative = inhibition in [2] was -6.56% (inactive); in assay [6], 1.2% (inactive). Also, the Potency in assay [4] is 4.85 µM (active); in assay [10], 3.16 µM (active); with CP238, 3.16 µM (active); in the assay with CP256, 3.98 µM (active); in the assay with JCK, 3.16 µM (active); in the assay with SC27B it was 3.55 µM (active). The Potency result in [5], in assay [8] and in assay [9] was “inactive” each time. Also, the max response in [6] (setting [13]) is -14.9%; in assay [6] (setting [14]), -12.5%.

Take `COC(=O)[C@@H]1[C@@H]2C[C@H]3c4[nH]c5cc(OC)ccc5c4CCN3C[C@@H]2C[C@H](OC(=O)c2cc(OC)c(OC)c(OC)c2)[C@H]1OC`: the outcome in assay [1], in assay [3] and in assay [12] was inactive. In addition, the activity change, negative = inhibition in [2] is -10.5% (inactive); in [6], -6.07% (inactive). In addition, in [11], the Potency is > 20.6 µM (inactive). The Potency entry in assay [5] is “inactive”. In addition, the max response in assay [6] (setting [13]) was -5.3%; in [6] (setting [14]) it was -12.8%.

On to `O=C(O)CCCC[C@H]1SC[C@H]2NC(=O)N[C@@H]21`, for which the outcome in [1], in assay [3] and in assay [12] was inactive. In addition, the figures for the activity change, negative = inhibition in assay [2] and in assay [6] were 2.95% (inactive) and -3.62% (inactive), respectively. In addition, the Potency in assay [11] was > 20.6 µM (inactive); in assay [5] it was 0.00126 µM (active). For the same molecule, the values for the max response in assay [6] (setting [13]) and in assay [6] (setting [14]) were 5.29% and 0.0876%, respectively. Also, the Potency entry in assay [8] was “inactive”.

For the molecule `CCCC(=O)Nc1ncnc2c1ncn2[C@@H]1O[C@H]2COP(=O)(O)O[C@@H]2[C@@H]1OC(=O)CCC`, the molecule was called inactive in [1], in [3] and in assay [12]. Also, the figures for the activity change, negative = inhibition in assay [2] and in [6] were 16.7% (inactive) and -1.42% (inactive), respectively. The Potency in assay [11] is > 20.6 µM (inactive). Further, the Potency entry in [5] and in assay [8] was “inactive” throughout. The max response in [6] (setting [13]) is -2.67%; in [6] (setting [14]), -4.54%.

Take `O[C@H](c1cc(C(F)(F)F)nc2c(C(F)(F)F)cccc12)[C@H]1CCCCN1`: the outcome in [1], in assay [3] and in [12] was inactive. The activity change, negative = inhibition is 24.6% (inactive) in assay [2] and -11.8% (inactive) in [6]. Further, in [11], the Potency was > 20.6 µM (inactive). Further, the Potency result in [5] and in assay [8] was “inactive” in each case. Also, the values for the max response in [6] (setting [13]) and in assay [6] (setting [14]) were -16.3% and -23.7%, respectively.

For the molecule `C[C@@H]1[C@H](C)CC[C@@]2(C(=O)O)CC[C@]3(C)C(=CC[C@H]4[C@@]5(C)CC[C@@H](O)C(C)(C)[C@@H]5CC[C@@]43C)[C@@H]12`, the molecule was called inactive in [1], in [3] and in [12]. Besides, the activity change, negative = inhibition in assay [2] is -17.6% (inactive); in assay [6] it was -4.31% (inactive). For the same molecule, the Potency in [4] and in assay [11] was > 20.6 µM (inactive) each time. Besides, the max response was -6.67% in [6] (setting [13]) and -11% in assay [6] (setting [14]). For the same molecule, the Potency result in [8] is “inactive”.

Regarding `O=c1cc(-c2ccc(O)cc2)oc2c([C@H]3O[C@@H](CO)[C@@H](O)[C@@H](O)[C@@H]3O)c(O)cc(O)c12`, the molecule was classed as inactive in assay [1], in assay [3] and in [12]. Further, the values for the activity change, negative = inhibition in assay [2] and in assay [6] were 2.91% (inactive) and -1.45% (inactive), respectively. Besides, the Potency in assay [4] was > 20.6 µM (inactive). The Potency entry in [5] and in [8] was “inactive” in each case. In addition, the max response was -1.3% in assay [6] (setting [13]) and 1.02% in assay [6] (setting [14]).

The values above are taken from PubChem BioAssay (NCATS).
